Hits are enriched below; roughly 3.9% of the tested compounds scored in any of these assays.
BoNT-F LC inh = inhibitors of Botulinum neurotoxin F light chain protease; Multiplex microsphere protease cleavage assay, flow cytometry; inhibition, % at 10 µM; hit rate 0.22% among 360,000; AID 588497; in the data active means inhibition above about 35%, passing the limit was not always enough; inconclusive means no clear call, values can overlap the other calls
Bead autofluor = compound fluorescence in toxin protease inhibitor counterscreen. compound autofluorescence counterscreen, microsphere flow cytometry; stronger effect = higher value. fluorescence intensity (concentration not given with the values). hit rate 3.1% among 360,000. AID 624483; in the data active means fluorescence intensity above about 16000; inconclusive means no clear call, values can overlap the other calls
BoNT-A LC inh2 = blocks Botulinum neurotoxin A light chain protease; multiplex microsphere protease substrate cleavage, flow cytometry; inhibition, % at 10 µM; hit rate 0.17% among 360,000
Anthrax LF inh2 = anthrax lethal factor protease inhibition; multiplex microsphere protease cleavage assay, LF; P15917; inhibition, % at 10 µM; AID 588501; hit rate 0.12% among 360,000
Target sequence (P15917 whole entry, looked up): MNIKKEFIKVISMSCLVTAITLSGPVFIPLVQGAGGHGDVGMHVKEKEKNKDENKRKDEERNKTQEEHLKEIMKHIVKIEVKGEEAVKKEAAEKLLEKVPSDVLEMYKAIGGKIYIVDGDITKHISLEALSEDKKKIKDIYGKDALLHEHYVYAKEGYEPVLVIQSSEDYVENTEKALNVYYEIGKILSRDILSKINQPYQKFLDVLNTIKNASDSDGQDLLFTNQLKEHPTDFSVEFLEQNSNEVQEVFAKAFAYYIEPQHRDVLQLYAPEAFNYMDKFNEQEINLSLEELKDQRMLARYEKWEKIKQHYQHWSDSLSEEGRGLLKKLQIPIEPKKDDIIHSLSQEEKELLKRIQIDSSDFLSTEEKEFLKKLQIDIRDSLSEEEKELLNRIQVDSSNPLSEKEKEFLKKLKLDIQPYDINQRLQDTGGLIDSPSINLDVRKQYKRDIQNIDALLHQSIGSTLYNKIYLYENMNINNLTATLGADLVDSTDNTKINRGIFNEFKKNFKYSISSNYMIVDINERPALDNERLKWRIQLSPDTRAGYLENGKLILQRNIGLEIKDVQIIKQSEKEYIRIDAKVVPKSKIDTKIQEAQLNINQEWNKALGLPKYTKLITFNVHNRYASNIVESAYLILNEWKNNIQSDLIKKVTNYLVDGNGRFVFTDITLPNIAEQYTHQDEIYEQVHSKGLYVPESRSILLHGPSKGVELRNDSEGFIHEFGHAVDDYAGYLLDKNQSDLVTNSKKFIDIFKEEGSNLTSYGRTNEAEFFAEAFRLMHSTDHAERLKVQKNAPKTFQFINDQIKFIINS
3CLpro inhibitor = SARS-CoV 3CLpro protease inhibition; hit rate 0.14% among 290,000; recombinant SARS-CoV 3CLpro, quenched FRET peptide cleavage; AID 1706; inhibition, % at 6 µM; in the data active means inhibition above about 12%
CCHF vOTU inh = blocks the CCHF virus ovarian tumor domain protease | CCHFV vOTU protease, Pep-AMC fluorescence | inhibition, % at 11.5 µM | hit rate 0.55% among 370,000; in the data active means inhibition above about 30%
Numbers stand for hits; 0 = inactive; ? = inconclusive; - = no result shown. Unless noted, no stated cut-off is given here; in the data, active means inhibition above about 30%; inconclusive means no clear call, values can overlap the other calls; inactive means below that.

SMILES | BoNT-F LC inh | Bead autofluor | BoNT-A LC inh2 | Anthrax LF inh2 | 3CLpro inhibitor | CCHF vOTU inh
COc1ccc(S(=O)(=O)N(CCc2ccccc2)CC(=O)NCCCO)cc1 | 0 | 0 | 0 | 0 | 0 | 0
O=C(CCN1C(=O)c2ccccc2C1=O)NCc1ccncc1 | 0 | 0 | 0 | 0 | 0 | 0
Oc1c(C=C2N=c3ccccc3=N2)sc(=S)n1-c1ccccc1 | 0 | 0 | 44 | 0 | 0 | 0
COC(=O)Nc1ccc(S(=O)(=O)NCCCCCC(=O)O)cc1 | 0 | 0 | 0 | 0 | 0 | 0
CSc1ccccc1NC(=S)Nc1ccccc1C(F)(F)F | 0 | 19907 | 0 | 0 | 0 | 0
Nc1[nH]c(C(=O)c2ccc(Br)cc2)c(-c2ccc(Cl)cc2[N+](=O)[O-])c1C(=O)NCCc1c[nH]c2ccccc12 | - | - | - | - | - | 0
CC(C)C(=O)OCCCN1CCC2(CCC(c3ccccc3)CC2)C1=O (stereo unspecified) | - | - | - | - | - | 0
COC(=O)[C@]12C[C@H](CC(=O)N3CCCCC3)C(=O)N(Cc3cccc4ccccc34)C1=C[C@H](C(C)(C)C)O[C@@H]2C | - | - | - | - | - | 0
CNC(=O)N(C1=NCC(C)S1)c1ccc(F)cc1F (stereo unspecified) | 0 | 23465 | ? | 0 | 0 | 0
COc1cccc(N(CC(=O)NC(C)(C)C)C(=O)C2CSC(=O)C2)c1 (stereo unspecified) | 0 | 20419 | 0 | 0 | 0 | 0
CCn1c2ccccc2c2cc(/C(C)=N/O)ccc21 | 0 | 0 | 0 | 0 | 0 | 0
Cn1c(=O)c2cc(S(=O)(=O)N3CCN(c4ccccc4Cl)CC3)ccc2n(C)c1=O | - | - | - | - | - | 0
O=C(NC1CCCCCCC1)C1CCN(c2nc3ccccc3o2)CC1 | 0 | 17616 | 0 | 0 | 0 | 0
O=C(Nc1ccc(Cl)cc1C(=O)NCCN1CCOCC1)c1ccc(Cl)cc1Cl | 0 | 0 | 0 | 0 | 0 | 0
Cc1nnc(N2CCCC(C(=O)NCc3cccc(F)c3)C2)c2nn(-c3ccccc3)c(C)c12 (stereo unspecified) | 0 | 16533 | 0 | 0 | 0 | 0
O=C(CSc1ccccc1)N1CCC(Oc2cccnc2)CC1 | - | - | - | - | - | 0
CCc1nc(OCc2ccccc2)c2sc3nc4c(cc3c2n1)COC(C)(C)C4 | 0 | 21172 | ? | 0 | 0 | 0
O=C(c1ccccc1)N1CCN(c2ccc([N+](=O)[O-])c(NCc3cccnc3)c2)CC1 | 0 | 0 | 0 | 0 | 0 | 0
O=S(=O)(NCCSc1ccc(Cl)cc1)c1ccc(F)cc1 | 0 | 16419 | 0 | 0 | 0 | 0
CCn1c(SCC(=O)Nc2nc(C)cs2)nnc1-c1cccnc1 | 0 | 17501 | 0 | 0 | 0 | 0
O=[N+]([O-])c1ccc(Cl)c(/C=N/N2CCN(Cc3ccccc3)CC2)c1 | 0 | 21691 | 0 | 0 | 0 | 0
CCc1cccc(-n2c(C)cc(O)cc2=O)c1 | - | - | - | - | - | 0
COC(=O)C12C=C3CC(c4ccc(C(F)(F)F)cc4)=C3C(=O)N1Cc1[nH]c3ccccc3c1C2 (stereo unspecified) | - | - | - | - | - | 0
COc1ccc(-c2nc3cc(NC(=O)Cc4ccc(OC)c(OC)c4)ccc3o2)cc1 | 0 | 16446 | 0 | 0 | 0 | 0
COC(=O)N1C[C@H](OCc2ccc3c(c2)OCO3)[C@H]2C[C@@H]1c1ccccc1O2 | - | - | - | - | - | 0
SMILES | BoNT-F LC inh | Bead autofluor | BoNT-A LC inh2 | Anthrax LF inh2 | 3CLpro inhibitor | CCHF vOTU inh
O=C(c1ccc(F)cc1Cl)N1CCC(Oc2cccnc2)CC1 | - | - | - | - | - | 0
CCCCNC(=O)C[C@H]1C[C@@]2(C(=O)OC)C(=C[C@H](C(C)(C)C)O[C@@H]2C)N(CCC2=CCCCC2)C1=O | - | - | - | - | - | 0
Cc1ccc2nc(SCC(=O)Nc3nnc(SCC(N)=O)s3)[nH]c2c1 | 0 | 20623 | 0 | 0 | 0 | 0
CCCC(=O)OC12CCCN(C1)/C(=C/c1cccc(Cl)c1)C2 (stereo unspecified) | - | - | - | - | - | 0
OC(c1ccccc1)(c1ccccc1)C1CCN(CCCNc2ccc(Cl)cc2Cl)CC1 | - | - | - | - | - | 0
COc1cccc(C(=O)Nc2ncc3c(n2)CC(C)CC3=O)c1 (stereo unspecified) | 0 | 24790 | 0 | 0 | 0 | 0
COCCCNC(=O)C[C@H]1C[C@@]2(C(=O)OC)C(=C[C@H](C(C)C)O[C@@H]2C2CC2)N(CCc2ccc(OC)c(OC)c2)C1=O | - | - | - | - | - | 0
CC(C)(C)NC(=O)C1CC(=O)OC1(C)C (stereo unspecified) | 0 | 21395 | 0 | 0 | 0 | 0
Cc1cc(C)c(C)c(OCCCCn2cnc3ccccc3c2=O)c1 | 0 | 23324 | 0 | 0 | 0 | 0
Cc1csc(C)[n+]1CC(=O)c1ccccc1 | 48 | 0 | 0 | 0 | 0 | 0
CCn1c(COc2cccc(OC)c2)nnc1SCC(=O)Nc1ccccc1C(=O)OC | 0 | 19252 | ? | 0 | 0 | 0
C=CCn1c(CCNC(=O)c2cccs2)nnc1SCC(=O)c1ccc(Cl)cc1 | 0 | 23328 | 0 | 0 | 0 | 0
O=C(O)CCCNS(=O)(=O)c1ccc(F)cc1 | 0 | 24742 | 0 | 0 | 0 | 0
COc1cc(C2CC(=O)c3cnc(NC(=O)COc4ccccc4)nc3C2)cc(OC)c1OC (stereo unspecified) | 0 | 21520 | 0 | 0 | 0 | 0
CCOC(=O)N1CCN(C(=O)c2ccc3c(=O)n(Cc4ccc(Cl)cc4)c(=S)[nH]c3c2)CC1 | 0 | 19158 | 0 | 0 | 0 | 0
CCn1c(SCC(=O)Nc2ccccc2C(=O)OC)nnc1-c1ccc(N)cc1 | 0 | 23878 | 0 | 0 | 0 | 0
COCc1[nH]nc2c1C(c1ccc(F)cc1F)C(C#N)=C(N)O2 (stereo unspecified) | 0 | 0 | 0 | 0 | - | 0
O[C@@H](Cc1ccccc1)[C@@H](/C=C/c1ccccc1)N(Cc1ccccc1)Cc1ccccc1 | - | - | - | - | - | 0
COc1ccc(CC(=O)Nc2ccc(-c3noc(-c4ccccc4OC)n3)cc2)cc1 | 0 | 22431 | ? | 0 | 0 | 0
C[C@@H]1CCCCO[C@@H](CN(C)C(=O)NC2CCCCC2)[C@@H](C)CN([C@H](C)CO)C(=O)c2cc(N(C)C)ccc2O1 | - | - | - | - | - | 0
CN(C)c1nc(N)c2nccnc2n1 | 0 | 0 | 0 | 0 | - | 0
COc1cc(Nc2cc(C)n(-c3cc(OC)cc(OC)c3)c(=O)c2)cc(OC)c1 | - | - | - | - | - | 0
COc1ccc(CN2CCC(CNC(=O)NC3CCC(C)CC3)CC2)cc1 (stereo unspecified) | - | - | - | - | - | 0
COc1ccc(C2C(C(=O)Nc3ccc(C)c(C)c3)CCC(=O)N2c2ccc(OC)cc2)cc1 (stereo unspecified) | - | - | - | - | - | 0
Cn1c(CN2CCCC2)c(C#N)c2ccccc21 | 0 | 0 | 0 | 0 | 0 | 0
SMILES | BoNT-F LC inh | Bead autofluor | BoNT-A LC inh2 | Anthrax LF inh2 | 3CLpro inhibitor | CCHF vOTU inh
COC(=O)c1ccccc1NC(=O)CSc1[nH]c(=O)cc(C)c1C#N | 0 | 0 | 0 | 0 | 0 | 0
O=C(Cc1ccccc1)Nc1ccc(N2CCCC2)cc1 | 0 | 0 | 0 | 0 | 0 | 0
Cc1ccccc1C(=O)N[C@H](C(=O)N1CCC[C@H]1C(=O)NCCc1ccccc1Cl)C(C)C | - | - | - | - | - | 0
O=c1[nH]c2ccc(Cl)cc2c(-c2ccccc2)c1N1CCN(CCO)CC1 | 0 | 20528 | ? | 0 | 0 | 0
O=C(c1ccccc1F)N1CCN(c2cccc(C(F)(F)F)c2)CC1 | 0 | 0 | 0 | 0 | 0 | 0
CCOc1ccc(C(=S)NC2CCCCC2)cc1 | 0 | 20072 | ? | 0 | 0 | 0
O=[N+]([O-])c1ccc(Cl)c(/C=N/N2CCN(Cc3ccc(Cl)cc3)CC2)c1 | 0 | 18114 | ? | 0 | 0 | 0
Cc1ccc(Nc2cc(-n3nc(C)cc3C)ncn2)c(C)c1 | 0 | 0 | 0 | 0 | 0 | 0
CCOC(=O)c1ccccc1NC(=O)c1cc2sccc2n1C | 0 | 22752 | 0 | 0 | 0 | 0

Compound activity deposited in PubChem by several laboratories.
